Experimental data published in PubChem BioAssay (NCATS).
Results filed as inconclusive are left out. Activity calls are given as the source filed them. Unless noted, calls come from the whole dose curve; as a rule, active = well fitted curve in the direction sought with a large enough effect; inconclusive = small, poorly fitted or top-dose-only effect, or another doubt; inactive = no such curve, though single readings can be large; an effect the other way counts as inactive or inconclusive.

Key:
[1] = AP1 Signaling Pathway (AID 357; active = well fitted curve in either direction with a large enough effect, not every such curve was filed as active;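 note: ME-180 reporter cells stimulated with EGF at its EC50 level; % is set by controls: 0 for no effect and ±100 for the full control effect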); details: ME-180 AP-1-bla reporter, EGF-induced, beta-lactamase ratio, 5 h; at 7.69 µM (top of the series) unless noted
Procedure, shortened: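 Titration-series screen for positive or negative modulators of EC50 EGF-induced signaling in ME-180 cells carrying an AP-1-driven beta-lactamase reporter. After 5 hours at 37 degrees Celsius, CCF4 460nm/530nm emission ratio gave %Activity; AC50 values derived.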

[2] = target: Cytochrome P450 1A2 (Homo sapiens) (UniProt P05177); assay: p450-cyp1a2 (AID 410; calls by dose curve; note: potency is the fitted concentration of half-maximal effect;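 for activity change, negative = inhibition: -100% = full effect of reference inhibitor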)
Procedure, shortened: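 20nM CYP1A2, 100uM Luciferin-ME (=Km), 100mM KPO4; cpd 10 min RT; +NADPH regen, 60 min RT; stop/detect 20 min; luminescence. Normalized to furafylline 57 uM = full inhibition.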

[3] = NFAT Signaling Pathway (AID 444; active = well fitted curve in either direction with a large enough effect, not every such curve was filed as active;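 note: carbachol stimulus at about its EC50 of 1 µM final; % is set by controls: 0 for no effect and ±100 for the full control effect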); details: Jurkat NFAT-bla M1, carbachol, beta-lactamase ratio, 5 h; at 7.69 µM (top of the series) unless noted
Procedure, shortened: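 Jurkat cells carrying an NFAT-driven β-lactamase reporter and co-transfected muscarinic M1 receptor were treated with compound plus carbachol (1 uM final, an EC50 level) for 5 h at 37 °C. CCF4 loading followed for 1 h at RT; 460/530 nm ratio gave %activity.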

[4] = Stat Signaling Pathway (AID 446; active = well fitted curve in either direction with a large enough effect, not every such curve was filed as active;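 note: ME-180 cervical cancer cells given 40 pM IL-6 alongside compound; SIE-controlled beta-lactamase reporter measured as 460/530 nm FRET emission ratio; % is set by controls: 0 for no effect and ±100 for the full control effect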); details: ME-180 (cervical carcinoma) SIE beta-lactamase reporter, IL-6 stimulated, 5 h; at 7.69 µM (top of the series) unless noted
Procedure, shortened: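 Normalization used AC90 stimulation (300 pM IL-6) and AC90 inhibition (125 nM pan-JAK inhibitor at 40 pM IL-6). The underlying signal is SIE-driven beta-lactamase in ME-180 cells after 5 h IL-6 exposure with compound.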

[5] = target: Glucocorticoid receptor (Homo sapiens) (UniProt P04150); assay: GR-GFP Redistribution (AID 450;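 active = compounds whose dose series gives a full or clear partial fitted curve of increased nuclear translocation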; note: potency is the fitted concentration of half-maximal effect); details: U2OS GR-GFP nuclear translocation, laser cytometry, 2 h
[6] = target: Glucocorticoid receptor (Homo sapiens) (UniProt P04150); assay: GR-EFC Redistribution (AID 451; calls by dose curve; note: potency is the fitted concentration of half-maximal effect); details: CHO-K1 GR-EFC translocation, beta-gal luminescence, 2 h
Procedure, shortened: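 CHO-K1 cells stably expressing nuclear-localized β-gal enzyme acceptor and GR fused C-terminally to the enzyme donor fragment; ligand-driven nuclear translocation restores β-gal by complementation. Compounds titrated up to 46 uM final, 2 h at 37 °C; luminescence read.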

[7] = target: Mitogen-activated protein kinase 10 (Mus musculus) (UniProt Q61831); assay: JNK3 AlphaScreen Assay (AID 530; active = well fitted curve in either direction with a large enough effect, not every such curve was filed as active;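 note: kinase came from lysate of stimulated human HepG2 cells; signal reports phosphorylation of biotinylated GST-cJun 1-79 at Ser73 with 10 µM ATP; % is set by controls: 0 for no effect and ±100 for the full control effect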)
Procedure, shortened: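 Biotinylated GST-cJun(1-79) served as substrate for JNK3 in HepG2 lysates stimulated with IL-1beta and TNF-alpha. ATP was 10 uM final, pH 7.6. Ser73 phosphorylation was quantified by AlphaScreen (680 nm excitation).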

[8] = target: 3',5'-cyclic-AMP phosphodiesterase 4B (Homo sapiens) (UniProt Q07343); assay: qHTS Assay for Inhibitors of PDE-IV (AID 607; active = well fitted activation curve with a large enough effect in the main read-out, with a control signal flat, not every such curve was filed as active; note: % of control where 0% means no effect)
Procedure, shortened: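 HEK293 ACTOne cells with CNG channel (1000/well), endogenous PDE4; membrane potential dye, compounds up to 22.9 uM final. Fluorescence Ex 535/Em 590; RO 20-1724 (100 uM final) as reference.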

[9] = target: Cytochrome P450 2C9 (Homo sapiens) (UniProt P11712); assay: qHTS Assay for Inhibitors and Substrates of Cytochrome P450 2C9 (AID 883); note: nearly all actives have a fitted effect of over 60% in size; note: potency is the fitted concentration of half-maximal effect
Procedure, shortened: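 A luminogenic readout tracked human CYP2C9 (10nM) converting deoxyluciferin (100uM, at KM) in 25mM KPO4 during 60 min at 37C with regenerated NADPH. Values normalized to 57uM sulphaphenazole as complete inhibition.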

[10] = target: Cytochrome P450 2D6 (Homo sapiens) (UniProt P10635); assay: qHTS Assay for Inhibitors and Substrates of Cytochrome P450 2D6 (AID 891);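 note: luciferin methyl ether substrate demethylated by CYP2D6 with NADPH regeneration; % is set by controls: 0 for no effect and ±100 for the full control effect; nearly all actives have a fitted effect of over 60% in size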
Procedure, shortened: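 Luminescent read-out of luciferin formed by 5 nM human CYP2D6 demethylating 30 uM Luciferin-ME EGE (Km level) over 60 min at room temperature after NADPH regeneration addition. Data normalized to full inhibition by 1.43 uM quinidine.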

[11] = target: Cytochrome P450 2C19 (Homo sapiens) (UniProt P33261); assay: qHTS Assay for Inhibitors and Substrates of Cytochrome P450 2C19 (AID 899); note: % is set by controls: 0 for no effect and ±100 for the full control effect; nearly all actives have a fitted effect of over 60% in size
Procedure, shortened: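 NADPH-dependent conversion of Luciferin-H EGE (10uM, at KM) by 5nM enzyme in 50mM KPO4, 60 min at 37C following 10 min compound preincubation. Stopped with luciferin detection buffer; luminescence read after 20 min.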

[12] = qHTS Assay for Identification of Small Molecule Agonists for Thrombopoietin (TPO) Signaling Pathway (AID 917); note: % is set by controls: 0 for no effect and ±100 for the full control effect
Procedure, shortened: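 First, Ba/F3 cells with human TPO receptor were held overnight without IL-3. Next, compounds and TPO (26 pM final) were added. After 24 hrs at 37 C, luciferase detection reagent was added and luminescence measured following 10 min at room temperature.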

[13] = target: Muscarinic acetylcholine receptor M1 (Rattus norvegicus) (UniProt P08482); assay: qHTS Assay for Antagonists of Acetylcholine Muscarinic M1 Receptor: Measurement of IP-One Response (AID 944); note: nearly all actives have a fitted effect of over 75% in size
Procedure, shortened: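 Read-out: HTRF competition between d2-IP1 and Eu-cryptate anti-IP1 antibody, emission 620 and 665 nm. Stimulus was carbachol, EC80 (200 nM), for 30 min in M1-CHO cells (rat receptor), after 10 min compound pre-treatment.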

[14] = target: Pyruvate kinase PKM (Homo sapiens) (UniProt P14618); assay: qHTS Assay for Activators of Human Muscle Pyruvate Kinase (AID 954; active = well fitted curve in the direction sought with a large enough effect, not every such curve was filed as active;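 note: 0% = uninhibited enzyme and -100% = no enzyme or full thiadiazolimine inhibition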)
Procedure, shortened: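 Compound pinned into substrate mix (0.5 mM PEP, 0.1 mM ADP), then 0.1 nM PKM2 added; 1 h, RT. Stop/detection luciferase reagent added, luminescence read. Normalized to no-inhibition and no-enzyme or reference-inhibitor controls.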

[15] = target: Alpha-galactosidase A (Homo sapiens) (UniProt P06280); assay: Counterscreen for Glucocerebrosidase Inhibitors: qHTS Assay for Human alpha-Galactosidase at pH 4.5 (AID 992); note: 0% is about no effect
Procedure, shortened: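 Steps: enzyme (2 nM final), then compound across 0.7 nM to 77 uM, then 80 uM fluorogenic galactopyranoside substrate; incubate 20 min at room temperature; quench at pH 10; measure fluorescence at 365/440 nm.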

[16] = target: alpha-glucosidase (Oryza sativa, rice) (UniProt Q653V4); assay: Counterscreen for Glucocerebrosidase Inhibitors: qHTS Assay for Rice alpha-Glucosidase at pH 5.0 (AID 997);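 note: 0% = full activity with enzyme and -100% = basal without enzyme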
Procedure, shortened: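 Endpoint fluorogenic assay at pH 5.0: compounds (0.7 nM to 77 uM) titrated against 4 nM rice enzyme and 400 uM 4-MU-alpha-glucoside for 20 min at room temperature; NaOH/glycine stop, read ex 365/em 440 nm, Hill-fitted AC50.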

[17] = target: Guanine nucleotide-binding protein G(i) subunit alpha-1 (Homo sapiens) (UniProt P63096); assay: qHTS Assay for Inhibitors of RGS12 GoLoco Motif Activity (Green Fluorophore) (AID 879);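 note: 0% = labeled peptide with Gαi1 and full inhibition = labeled peptide alone without protein; negative values mean loss of peptide binding seen as reduced polarization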
Procedure, shortened: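 A drop in FITC polarization marked displacement of the FITC-tagged RGS12 GoLoco peptide (10 nM) from Gαi1 (50 nM). Compounds were incubated 10 min at room temperature in Tris pH 7.5 buffer containing 150 mM NaCl, 0.1 mM GDP and 0.05% NP40; unlabeled peptide titration served as control.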

[18] = target: Cytochrome P450 3A4 (Homo sapiens) (UniProt P08684); assay: qHTS Assay for Activators of Cytochrome P450 3A4 (AID 885); note: nearly all actives have a fitted effect of over 65% in size; note: potency is the fitted concentration of half-maximal effect
Procedure, shortened: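 Human CYP3A4 dealkylates Luciferin-PPXE to luciferin, which luciferase detection converts to light. Substrate was at its KM (25uM), buffer 200mM KPO4, reaction 60 min at RT.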

[19] = target: Pyruvate kinase (Leishmania mexicana) (UniProt Q27686); assay: qHTS Validation Assay for Inhibitors of Leishmania Mexicana Pyruvate Kinase (AID 945);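 note: 0% = DMSO only neutral control wells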
Procedure, shortened: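 Mutant LmPYK (E451W), 0.2 nM, plus 0.5 mM PEP and 0.1 mM ADP in 50 mM imidazole pH 7.2 containing 0.01% Tween 20 and 0.05% BSA. Incubated 1 h at room temperature; luminescence via PKLight, normalized to DMSO.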

[20] = target: Muscarinic acetylcholine receptor M1 (Rattus norvegicus) (UniProt P08482); assay: qHTS Assay for Antagonists of Acetylcholine Muscarinic M1 Receptor: Kinetic Measurement of Intracellular Calcium Response (AID 943);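 note: Fluo-4 calcium signal as peak divided by basal fluorescence over 4 min; nearly all actives have a fitted effect of over 75% in size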
Procedure, shortened: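 Read-out: peak over basal Fluo-4 fluorescence, kinetic at 1 Hz for 4 min after EC80 carbachol (100 nM final). Rat M1-CHO cells, dye loaded 1 h at 37C, compound added 10 min before agonist.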

Sequence of Glucocorticoid receptor (Homo sapiens) (P04150 whole entry, looked up, the tested form may be a part): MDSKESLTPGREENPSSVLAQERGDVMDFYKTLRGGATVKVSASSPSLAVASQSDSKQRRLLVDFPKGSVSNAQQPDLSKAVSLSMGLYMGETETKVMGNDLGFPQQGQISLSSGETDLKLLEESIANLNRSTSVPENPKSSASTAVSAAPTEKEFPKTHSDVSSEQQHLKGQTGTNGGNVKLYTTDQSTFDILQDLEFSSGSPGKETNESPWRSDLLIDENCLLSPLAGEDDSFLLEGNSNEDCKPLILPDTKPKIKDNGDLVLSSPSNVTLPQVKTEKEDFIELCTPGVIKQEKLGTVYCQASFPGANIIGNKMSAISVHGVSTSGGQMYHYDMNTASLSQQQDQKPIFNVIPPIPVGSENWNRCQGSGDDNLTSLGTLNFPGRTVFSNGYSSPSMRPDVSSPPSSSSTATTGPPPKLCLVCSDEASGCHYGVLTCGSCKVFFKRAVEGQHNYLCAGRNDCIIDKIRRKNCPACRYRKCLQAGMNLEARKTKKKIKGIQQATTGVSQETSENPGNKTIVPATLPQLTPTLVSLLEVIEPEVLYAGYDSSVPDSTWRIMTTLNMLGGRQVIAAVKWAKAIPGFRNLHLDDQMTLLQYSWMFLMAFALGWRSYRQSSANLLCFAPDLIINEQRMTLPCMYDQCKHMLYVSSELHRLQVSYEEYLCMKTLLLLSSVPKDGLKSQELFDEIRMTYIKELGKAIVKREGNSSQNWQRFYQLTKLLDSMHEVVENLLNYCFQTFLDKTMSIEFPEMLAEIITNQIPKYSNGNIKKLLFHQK
Sequence of Cytochrome P450 2C19 (Homo sapiens) (P33261 whole entry, looked up): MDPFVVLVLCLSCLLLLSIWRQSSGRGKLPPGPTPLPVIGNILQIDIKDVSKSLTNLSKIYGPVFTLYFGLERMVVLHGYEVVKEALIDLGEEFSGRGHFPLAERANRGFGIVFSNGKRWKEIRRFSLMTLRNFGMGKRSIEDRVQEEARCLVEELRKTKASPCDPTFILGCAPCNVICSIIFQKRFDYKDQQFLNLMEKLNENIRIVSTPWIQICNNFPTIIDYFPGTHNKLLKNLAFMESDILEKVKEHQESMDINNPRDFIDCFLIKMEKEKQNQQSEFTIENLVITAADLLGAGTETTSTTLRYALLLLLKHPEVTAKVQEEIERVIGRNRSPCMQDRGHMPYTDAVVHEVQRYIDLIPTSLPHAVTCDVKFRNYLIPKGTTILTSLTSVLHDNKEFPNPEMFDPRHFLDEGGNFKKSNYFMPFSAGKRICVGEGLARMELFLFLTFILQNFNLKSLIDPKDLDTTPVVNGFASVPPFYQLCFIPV
Sequence of Pyruvate kinase PKM (Homo sapiens) (P14618 whole entry, looked up): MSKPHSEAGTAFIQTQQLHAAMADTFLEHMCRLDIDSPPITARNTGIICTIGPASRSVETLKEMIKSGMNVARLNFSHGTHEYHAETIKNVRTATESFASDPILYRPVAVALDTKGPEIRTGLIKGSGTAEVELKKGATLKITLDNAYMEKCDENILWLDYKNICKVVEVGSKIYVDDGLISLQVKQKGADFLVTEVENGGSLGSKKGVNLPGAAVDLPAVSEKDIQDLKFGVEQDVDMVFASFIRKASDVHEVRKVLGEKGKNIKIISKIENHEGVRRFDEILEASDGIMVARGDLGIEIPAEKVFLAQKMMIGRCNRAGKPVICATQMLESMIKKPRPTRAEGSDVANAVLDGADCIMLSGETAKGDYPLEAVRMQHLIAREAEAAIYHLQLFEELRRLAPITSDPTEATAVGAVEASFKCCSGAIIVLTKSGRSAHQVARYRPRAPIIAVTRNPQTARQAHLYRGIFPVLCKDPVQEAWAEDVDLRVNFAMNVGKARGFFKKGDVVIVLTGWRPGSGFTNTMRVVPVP
Sequence of 3',5'-cyclic-AMP phosphodiesterase 4B (Homo sapiens) (Q07343 whole entry, looked up): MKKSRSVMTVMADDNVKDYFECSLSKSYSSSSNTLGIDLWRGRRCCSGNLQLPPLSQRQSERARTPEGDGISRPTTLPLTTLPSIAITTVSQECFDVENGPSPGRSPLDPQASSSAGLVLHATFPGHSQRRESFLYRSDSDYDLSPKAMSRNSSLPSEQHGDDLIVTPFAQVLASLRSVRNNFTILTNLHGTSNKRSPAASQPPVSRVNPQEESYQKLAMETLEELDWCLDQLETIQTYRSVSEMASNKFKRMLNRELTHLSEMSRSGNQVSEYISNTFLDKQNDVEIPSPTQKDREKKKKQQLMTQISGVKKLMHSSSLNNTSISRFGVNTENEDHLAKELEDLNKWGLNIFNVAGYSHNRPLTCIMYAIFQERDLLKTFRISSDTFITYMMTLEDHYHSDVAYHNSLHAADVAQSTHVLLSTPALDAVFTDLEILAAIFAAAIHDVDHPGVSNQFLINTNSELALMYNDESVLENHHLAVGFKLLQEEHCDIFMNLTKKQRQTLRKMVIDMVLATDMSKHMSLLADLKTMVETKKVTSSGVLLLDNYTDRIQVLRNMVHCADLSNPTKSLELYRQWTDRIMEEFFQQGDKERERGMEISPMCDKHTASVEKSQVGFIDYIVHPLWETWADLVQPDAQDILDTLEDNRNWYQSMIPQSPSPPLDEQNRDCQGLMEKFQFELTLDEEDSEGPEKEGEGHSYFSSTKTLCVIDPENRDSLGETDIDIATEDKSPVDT
Sequence of Alpha-galactosidase A (Homo sapiens) (P06280 whole entry, looked up): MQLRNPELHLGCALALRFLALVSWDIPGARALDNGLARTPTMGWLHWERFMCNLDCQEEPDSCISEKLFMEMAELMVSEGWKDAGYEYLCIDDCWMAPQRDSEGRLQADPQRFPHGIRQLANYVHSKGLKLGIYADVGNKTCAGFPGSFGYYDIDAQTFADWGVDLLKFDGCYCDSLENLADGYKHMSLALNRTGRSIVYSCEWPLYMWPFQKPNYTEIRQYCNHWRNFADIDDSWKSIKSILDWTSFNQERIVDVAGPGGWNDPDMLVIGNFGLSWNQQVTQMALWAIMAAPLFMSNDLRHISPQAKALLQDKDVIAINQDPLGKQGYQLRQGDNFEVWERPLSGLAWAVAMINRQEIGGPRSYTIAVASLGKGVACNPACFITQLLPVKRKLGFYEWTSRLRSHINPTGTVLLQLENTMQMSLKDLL
Sequence of Cytochrome P450 2C9 (Homo sapiens) (P11712 whole entry, looked up): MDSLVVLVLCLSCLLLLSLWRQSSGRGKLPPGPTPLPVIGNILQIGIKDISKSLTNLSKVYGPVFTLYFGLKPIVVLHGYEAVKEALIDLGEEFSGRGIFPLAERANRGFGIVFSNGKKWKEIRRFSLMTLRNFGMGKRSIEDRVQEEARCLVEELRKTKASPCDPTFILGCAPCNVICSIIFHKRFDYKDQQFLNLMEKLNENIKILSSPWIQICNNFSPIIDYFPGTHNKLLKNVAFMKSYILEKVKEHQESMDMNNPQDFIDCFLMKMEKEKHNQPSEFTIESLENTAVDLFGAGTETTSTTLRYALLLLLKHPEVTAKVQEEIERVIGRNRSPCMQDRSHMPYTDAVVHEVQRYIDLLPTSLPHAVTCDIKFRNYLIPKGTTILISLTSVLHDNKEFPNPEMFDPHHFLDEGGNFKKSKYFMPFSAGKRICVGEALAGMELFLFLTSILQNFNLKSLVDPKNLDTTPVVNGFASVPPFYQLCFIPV
Sequence of Pyruvate kinase (Leishmania mexicana) (Q27686 2-499 E452W): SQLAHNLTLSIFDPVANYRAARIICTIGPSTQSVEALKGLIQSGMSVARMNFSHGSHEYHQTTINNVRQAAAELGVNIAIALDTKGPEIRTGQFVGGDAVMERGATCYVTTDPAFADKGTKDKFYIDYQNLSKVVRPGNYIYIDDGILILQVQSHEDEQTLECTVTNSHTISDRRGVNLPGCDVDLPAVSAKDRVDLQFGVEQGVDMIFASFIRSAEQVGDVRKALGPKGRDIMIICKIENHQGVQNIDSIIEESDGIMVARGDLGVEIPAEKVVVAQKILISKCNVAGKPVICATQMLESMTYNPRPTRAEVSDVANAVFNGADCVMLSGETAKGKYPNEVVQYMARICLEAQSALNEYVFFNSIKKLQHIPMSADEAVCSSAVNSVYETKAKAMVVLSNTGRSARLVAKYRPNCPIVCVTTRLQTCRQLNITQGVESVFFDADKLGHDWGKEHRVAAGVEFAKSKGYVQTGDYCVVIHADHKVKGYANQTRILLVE
Sequence of Cytochrome P450 3A4 (Homo sapiens) (P08684 whole entry, looked up): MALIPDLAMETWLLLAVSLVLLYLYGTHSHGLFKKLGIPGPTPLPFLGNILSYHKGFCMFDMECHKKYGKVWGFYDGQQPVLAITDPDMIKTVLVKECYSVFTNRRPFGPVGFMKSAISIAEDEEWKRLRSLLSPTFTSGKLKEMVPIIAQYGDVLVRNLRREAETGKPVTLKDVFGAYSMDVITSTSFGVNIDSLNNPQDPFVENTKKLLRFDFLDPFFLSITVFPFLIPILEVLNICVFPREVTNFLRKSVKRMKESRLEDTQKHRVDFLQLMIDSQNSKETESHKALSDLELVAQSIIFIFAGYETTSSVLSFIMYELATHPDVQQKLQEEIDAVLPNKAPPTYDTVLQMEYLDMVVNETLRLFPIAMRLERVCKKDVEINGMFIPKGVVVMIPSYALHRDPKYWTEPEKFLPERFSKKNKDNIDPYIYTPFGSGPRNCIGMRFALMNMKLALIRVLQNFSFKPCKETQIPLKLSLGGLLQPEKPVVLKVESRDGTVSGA
Sequence of Cytochrome P450 2D6 (Homo sapiens) (P10635 whole entry, looked up): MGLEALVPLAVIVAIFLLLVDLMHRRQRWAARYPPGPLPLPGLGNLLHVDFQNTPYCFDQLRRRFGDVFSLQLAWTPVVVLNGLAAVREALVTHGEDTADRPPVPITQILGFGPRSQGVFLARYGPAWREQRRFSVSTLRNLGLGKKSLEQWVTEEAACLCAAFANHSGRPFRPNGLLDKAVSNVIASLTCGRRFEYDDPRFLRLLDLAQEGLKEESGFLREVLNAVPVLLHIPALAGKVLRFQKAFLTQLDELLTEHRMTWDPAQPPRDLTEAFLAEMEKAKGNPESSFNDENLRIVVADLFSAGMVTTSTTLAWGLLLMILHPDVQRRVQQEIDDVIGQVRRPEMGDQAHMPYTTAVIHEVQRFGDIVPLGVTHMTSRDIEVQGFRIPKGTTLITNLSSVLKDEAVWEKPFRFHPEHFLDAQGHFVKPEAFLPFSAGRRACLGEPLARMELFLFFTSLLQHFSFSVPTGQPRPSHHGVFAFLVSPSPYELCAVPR

CSc1nc(N)c2ncn([C@@H]3O[C@@H](COP(=O)(O)OP(=O)(O)OP(=O)(O)O)[C@@H](O)[C@H]3O)c2n1
inactive: activity change, negative = inhibition [1] 18.4% [at 38 µM] | Potency [2] | activity change, negative = inhibition [3] 0.479% [at 38 µM] | activity, negative = inhibition [4] -1.18% [at 38 µM] | Potency [5] > 46 µM | Potency [6] > 46 µM | Potency [7] | Potency [8] | Potency [9] | Potency [10] | Potency [11] | outcome [12] | Potency [13] | outcome [14] | outcome [15] | Potency [16]

CC(C)N(Cc1ccccc1)S(=O)(=O)c1n[nH]c(C(C)(C)C)n1
inactive: activity change, negative = inhibition [1] -0.248% | Potency [2] | activity change, negative = inhibition [3] 4.29% | activity, negative = inhibition [4] -2.12% | Potency [5] > 46 µM | Potency [6] > 9.22 µM | Potency [7] | Potency [8]
active: Potency [9] 3.98 µM

COc1cc2c(cc1OC)[C@H](c1ccccc1)CN(C)CC2
inactive: activity change, negative = inhibition [1] -2.12% [at 38 µM] | Potency [2] | activity change, negative = inhibition [3] -8.45% [at 38 µM] | activity, negative = inhibition [4] 0.584% [at 38 µM] | Potency [5] > 46 µM | Potency [6] > 46 µM | Potency [7] | Potency [8] | outcome [17] | outcome [12] | Potency [13] | outcome [19] | outcome [14] | outcome [15] | Potency [16]
active: Potency [18] 12.6 µM

CCCCCCCCCCCCCCC/C=C\[C@H](O)[C@@H](NC(=O)CCCCCCCCCCCCC)OC (tested in a mixture with another compound)
inactive: activity change, negative = inhibition [1] 15.5% [at 38 µM] | Potency [2] | activity change, negative = inhibition [3] 13% [at 38 µM] | activity, negative = inhibition [4] -20.2% [at 38 µM] | Potency [5] > 46 µM | Potency [6] > 46 µM | Potency [7] | Potency [8] | outcome [17] | outcome [12] | Potency [20] | Potency [13] | outcome [19] | outcome [14] | outcome [15] | Potency [16]

N[C@@H](C(=O)O)[C@@H]1C[C@H]1C(=O)O
inactive: activity change, negative = inhibition [1] -6.47% [at 38 µM] | Potency [2] | activity change, negative = inhibition [3] 4.34% [at 38 µM] | activity, negative = inhibition [4] 16.9% [at 38 µM] | Potency [5] > 46 µM | Potency [6] > 46 µM | Potency [7] | Potency [8] | Potency [9] | Potency [10] | Potency [11]

CN[C@]1(C)[C@@H]2CC[C@@H](C2)C1(C)C
inactive: activity change, negative = inhibition [1] -7.63% [at 38 µM] | Potency [2] | activity change, negative = inhibition [3] -5.79% [at 38 µM] | activity, negative = inhibition [4] -12.2% [at 38 µM] | Potency [5] > 46 µM | Potency [6] > 46 µM | Potency [7] | Potency [8] | outcome [17] | Potency [18] | Potency [11] | Potency [20] | Potency [13] | outcome [14] | outcome [15] | Potency [16]

NC(=O)c1ncn([C@@H]2O[C@@H](CO)[C@@H](O)[C@H]2O)c1O
inactive: activity change, negative = inhibition [1] 15.7% [at 38 µM] | Potency [2] | activity change, negative = inhibition [3] 2.24% [at 38 µM] | activity, negative = inhibition [4] 3.38% [at 38 µM] | Potency [5] > 46 µM | Potency [6] > 46 µM | Potency [7] | Potency [8] | outcome [17] | outcome [12] | Potency [20] | outcome [14] | outcome [15] | Potency [16]

NC(N)=N[C@H](CCC(=O)O)C(=O)O
inactive: activity change, negative = inhibition [1] -11% [at 38 µM] | Potency [2] | activity change, negative = inhibition [3] -4.2% [at 38 µM] | activity, negative = inhibition [4] 0.861% [at 38 µM] | Potency [5] > 46 µM | Potency [6] > 46 µM | Potency [7] | Potency [8] | outcome [17] | Potency [18] | outcome [12] | Potency [20] | Potency [13] | outcome [19] | outcome [14] | outcome [15] | Potency [16]

Nc1nc2c(nc(Br)n2[C@@H]2O[C@H]3COP(=O)(O)O[C@@H]3[C@H]2O)c(=O)[nH]1
inactive: activity change, negative = inhibition [1] 8.86% [at 38 µM] | Potency [2] | activity change, negative = inhibition [3] -0.742% [at 38 µM] | activity, negative = inhibition [4] -10.7% [at 38 µM] | Potency [6] > 46 µM | Potency [7] | Potency [8] | outcome [17] | outcome [12] | Potency [20] | Potency [13] | outcome [19] | outcome [14] | outcome [15] | Potency [16]
active: Potency [5] 12.1 µM

C#C[C@H](N)CCC(=O)O
inactive: activity change, negative = inhibition [1] 2.59% [at 38 µM] | Potency [2] | activity change, negative = inhibition [3] -4.34% [at 38 µM] | activity, negative = inhibition [4] 1.65% [at 38 µM] | Potency [5] > 46 µM | Potency [6] > 46 µM | Potency [7] | Potency [8] | outcome [17] | Potency [10] | outcome [12] | Potency [20] | outcome [14] | outcome [15] | Potency [16]

CCCCCCCCCC[Si](C)(C)CCC(=O)N[C@@H](Cc1ccc(C)cc1)c1ccccc1
inactive: activity change, negative = inhibition [1] 20.2% [at 38 µM] | activity change, negative = inhibition [3] -7.96% [at 38 µM] | activity, negative = inhibition [4] -5.69% [at 38 µM] | Potency [5] > 46 µM | Potency [6] > 46 µM | Potency [7] | Potency [8] | outcome [17] | Potency [11] | Potency [13] | outcome [19] | outcome [14] | outcome [15] | Potency [16]
active: Potency [2] 31.6 µM
